In the library only some 7% were active in any assay of this set; here they are far more common.
ADAM10 inh = inhibits human ADAM10 | recombinant ADAM10, EDANS/DABCYL FRET peptide cleavage, 3 h | actives 0.62% (n = 370,000) | inhibition, % at 7 µM;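 active = inhibition above a per-campaign cutoff equal to the mean of compounds falling between control-based bounds plus 3 SD, cut at about 20% in these data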;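 note: 0% = DMSO wells while the 100% control is not disclosed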
KLK7 zymogen act = proKLK7 (human) activation, primary screen; P49862; purified proKLK7, EDANS-DABCYL substrate fluorescence; 100% is mature enzyme control, 0% vehicle; activation, % at 7 µM; actives 0.9% (n = 370,000); AID 652039;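 active = activation above the mean of all tested compounds plus 3 SD, computed per campaign excluding outliers beyond control limits, cut at about 13% in these data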
GRIN3A LBD mod = NR3A (human) ligand-binding domain modulation | NR3A LBD differential scanning fluorimetry, Tm shift; 0% = protein alone, 100% = glycine-bound protein | Tm shift relative to glycine control, % at 25 µM | actives 2.5% (n = 340,000) | AID 1259313;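 active = melting temperature shift of at least 10% of the positive control shift, at one fixed dose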
rCAG RNA binder = molecules binding r(CAG) RNA repeats; actives 1.3% (n = 370,000); r(CAG) RNA repeat, TO-PRO-1 dye displacement fluorescence; inhibition, % at 3 µM;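 active = inhibition above the plate cutoff, the mean of all test compounds on that plate plus 3 SD, cut at about 35% in these data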;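 note: 0% = DMSO alone and 100% = 100 µM mitoxantrone as full dye displacement; higher means more dye released from RNA so lower well fluorescence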
AHR activator = activators of human aryl hydrocarbon receptor; P35869; AHR-responsive luciferase reporter cells, luminescence; AID 2796; activation, % at 5 µM; actives 2.5% (n = 320,000); in the data active = activation above about 47%;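 note: 0% = vehicle wells and 100% = reference agonist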
ADAM17 inh = ADAM17 inhibition, QFRET primary screen; P78536; recombinant ADAM17, EDANS/DABCYL FRET peptide cleavage; inhibition, % at 6.95 µM; actives 0.83% (n = 370,000); AID 720648;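 active = inhibition above the mean of compounds lying between control limits plus 3 SD, set per campaign, cut at about 8.5% in these data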;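 note: 0% = DMSO-only wells as the low control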
Target sequence (P78536 215-824 limits assumed): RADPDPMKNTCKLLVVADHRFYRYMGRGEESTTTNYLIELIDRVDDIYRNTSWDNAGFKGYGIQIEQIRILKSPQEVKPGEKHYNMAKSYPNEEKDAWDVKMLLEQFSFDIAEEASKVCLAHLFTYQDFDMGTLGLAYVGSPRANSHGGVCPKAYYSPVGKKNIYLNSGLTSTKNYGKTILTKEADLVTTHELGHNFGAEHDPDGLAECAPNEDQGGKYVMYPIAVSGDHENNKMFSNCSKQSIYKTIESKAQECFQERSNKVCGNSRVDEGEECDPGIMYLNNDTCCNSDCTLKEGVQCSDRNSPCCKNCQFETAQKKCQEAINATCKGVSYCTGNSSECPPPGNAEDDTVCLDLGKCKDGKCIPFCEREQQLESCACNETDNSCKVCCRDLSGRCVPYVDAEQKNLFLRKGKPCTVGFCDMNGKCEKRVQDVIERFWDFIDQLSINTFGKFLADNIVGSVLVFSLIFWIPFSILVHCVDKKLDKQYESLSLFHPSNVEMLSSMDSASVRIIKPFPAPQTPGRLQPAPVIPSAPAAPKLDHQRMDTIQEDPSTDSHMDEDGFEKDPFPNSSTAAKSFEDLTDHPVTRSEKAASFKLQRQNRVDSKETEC
An asterisk follows results filed as active; i = inactive; x = not tested or not shown.

SMILES	ADAM10 inh	KLK7 zymogen act	GRIN3A LBD mod	rCAG RNA binder	AHR activator	ADAM17 inh
O=C(CN1CCN(Cc2ccccc2)CC1)c1ccc(Br)cc1	6	0	11*	1	x	4
CN(CC(=O)Nc1cccc(F)c1)C(=O)C1CCN(C(=O)c2ccc(Cl)cc2)CC1	-10	1	-1	1	-1	4
Cc1nc(NCCc2ccc(S(N)(=O)=O)cc2)c2c(C)c(C)sc2n1	-3	0	2	4	0	4
O=C(NNC(=O)c1sccc1-n1cccc1)Nc1ccc(F)cc1	-5	0	-1	3	62*	2
COc1ccc(CCNC(=O)NC2CCCCC2)cc1OC	-1	0	-2	-2	-1	-2
O=C(CCCN1C(=O)/C(=C/c2ccc3c(c2)OCO3)SC1=S)Nc1cccc(C(=O)O)c1	-13	0	-26	51*	-17	0
COc1ccc(C(C)(C)NC(=O)C2CCC(=O)N(CCCN3CCCC3=O)C2)cc1 (stereo not drawn)	6	0	0	1	1	5
CSc1ncc(Cl)c(C(=O)Nc2ccc(S(=O)(=O)Nc3nccc(C)n3)cc2)n1	-2	0	13*	9	1	2
CCn1c(C)cc(/C=C2/SC(=S)NC2=O)c1C	3	0	0	0	4	1
CC1=CCC2C(=O)N(c3cccc(C(=O)Nc4ccc(Cl)cc4)c3)C(=O)C2C1 (stereo not drawn)	4	0	-3	5	69*	6
C#CCN1CC(N(C)CCOC(=O)c2occ3ccccc23)CS1(=O)=O (stereo not drawn)	5	0	x	-1	x	0
COc1ccc2cc(C(=O)Nc3ccc(O)cc3)sc(=O)c2c1OC	-1	0	31*	7	1	4
CN(C)CCNC(=O)c1nn(C)c2c1CCc1ccccc1-2	2	0	3	-3	1	-7
Cc1cccc(/C=N/NC(=O)c2ccc(NC(=O)c3cccc(Cl)c3)cc2)n1	-26	-3	15*	3	-3	-10
COc1ccc2ccccc2c1-c1c(C(=O)c2ccc(Br)cc2)[nH]c(N)c1C(=O)NC1CCCCC1	5	x	x	x	x	1
Cc1ccc2cc(/C=N/NC(=O)c3ccccc3O)c(Cl)nc2c1	2	1	19*	5	13	-2
Cc1ccc(NC(=O)c2nc[nH]c2C(=O)NCCCCCCNC(=O)c2[nH]cnc2C(=O)Nc2ccc(C)cc2)cc1	6	-1	20*	3	1	1
O=C(Nc1ccc(OC(F)(F)F)cc1)Nc1cccc([N+](=O)[O-])c1	13	0	13*	19	4	7
CCc1cccc(C)c1NC(=O)Nc1c(Br)cnn1C	x	x	-1	x	1	x
CC(C)[C@H](NC(=O)[C@@H]1CSC2c3ccccc3C(=O)N21)C(=O)NCc1ccncc1 (stereo partly drawn)	1	0	-1	3	-2	1
CCCC1CCC2(CCCN2CCOC(=O)Nc2ccccc2OC)CC1 (stereo not drawn)	0	x	x	x	x	-1
CCOC(=O)c1ccc(NC(=O)OC[C@@H]2CSCCS(=O)(=O)N2)cc1	-8	0	x	1	x	-4
O=C(Nc1ccccc1Oc1ccccc1)c1cccc([N+](=O)[O-])c1	10	0	0	0	77*	5
Cc1c(Cl)c([N+](=O)[O-])nn1CCCC(=O)Nc1cc(Oc2ccccc2)cc([N+](=O)[O-])c1	-10	1	18*	-1	2	-1
Cc1ccc(-c2nc(N/N=C/c3cccc([N+](=O)[O-])c3)c3ccccc3n2)cc1	-3	0	163*	3	14	-2
SMILES	ADAM10 inh	KLK7 zymogen act	GRIN3A LBD mod	rCAG RNA binder	AHR activator	ADAM17 inh
O=C(CCCCCCCC(=O)c1ccccc1)c1ccccc1	5	-1	24*	4	-4	2
CCn1c(-c2ccc(N)cc2)nc2ccccc21	-160	0	-1	3	6	-40
CN1c2ccccc2C(O)=C(C(=O)Nc2ccccc2)S1(=O)=O	1	0	2	7	17	0
CCCCNS(=O)(=O)CC1NCCc2ccccc21 (stereo not drawn)	-13	0	x	3	x	-7
O=C1c2ccccc2C(=O)c2c(Nc3ccc(CCO)cc3)ccc(O)c21	-2	-1	-10	16	69*	-2
COc1cc(/C=C2\COC/C(=C\c3ccc(O)c(OC)c3)C2=O)ccc1O	10	1	26*	11	-1	2
CCOc1ccc(-c2c(C(=O)N/N=C/c3c[nH]c4ccccc34)nnn2-c2nonc2N)cc1	8	-5	32*	15	19	5
Cc1cc(NC(=O)c2cccc(Br)c2)n[nH]1	1	0	0	4	73*	-3
CCOc1ccc(NC(=O)CCc2c(C)nn(-c3ccc(N4CCCCC4)nn3)c2C)cc1	13	-1	14*	-5	5	-2
N#Cc1ccc(/C=C2\CC3(OC(=O)c4ccc(Cl)cc4)CCCN2C3)cc1 (stereo not drawn)	7	0	x	4	x	3
C[C@H](CO)N1C[C@H](C)[C@H](CN(C)S(C)(=O)=O)OCc2ccccc2-c2c(n(C)c3ccccc23)C1=O	-15	0	x	1	x	-4
CC(C)N1CCCCC(NC(=O)c2ccc(F)cc2)C1=O (stereo not drawn)	-3	0	x	-1	x	1
CCOC(=O)C1=C(COC(=O)Cc2ccccc2)NC(=O)NC1C (stereo not drawn)	-1	0	1	-4	1	1
COc1cccc(CNS(=O)(=O)c2ccc3c(c2)C(C)(C)C(=O)N3C)c1	x	x	-3	x	2	x
COC(=O)c1cc2c(c3c4cc(OC)ccc4n(S(=O)(=O)c4cccc(C)c4)c13)C(=O)N(C)C2	1	-2	x	11	x	1
Cc1ccc(NP(=O)(c2ccc(N(C)C)cc2NC(=O)c2cccs2)N2CCOCC2)cc1Cl (stereo not drawn)	8	0	-5	5	50*	7
Cc1ccccc1-c1cc(-c2ccccc2O)on1	12	0	-7	7	73*	2
Cc1ccc(NC(=S)NCCc2c[nH]c3ccccc23)c(C)c1	6	0	12*	0	-2	4
COc1cccc(-c2cc3nc(-c4ccccc4)cc(N4CCCC(O)C4)n3n2)c1 (stereo not drawn)	i	-48	10	7	74*	-394
NC(=O)c1oc2ccccc2c1NC(=O)c1ccco1	3	1	-1	2	47*	-1
COc1ccc(NC(=O)c2ccc3c(c2)OCCO3)cc1OC	4	0	0	2	16	2
COc1ccc(C(=O)Nc2ccc(S(=O)(=O)NC(C)=O)cc2)cc1[N+](=O)[O-]	-6	0	-2	7	-1	2
COc1ccc2nc3oc(C(=O)Nc4ccc(OC)c(OC)c4)cc3cc2c1	-95	1	17*	0	-6	-24
Cc1ccc(C(=O)Nc2ccc3ccccc3c2)cc1	-8	-1	16*	1	-4	-6
